Screens: PubChem, National Center for Advancing Translational Sciences (NCATS)
Pf Dd2 growth: Plasmodium falciparum Dd2 growth inhibition | P. falciparum Dd2 growth, SYBR Green, 72 h | Potency, µM (titrated, usually from 28.9 µM), for inactives: top-dose activity, negative = inhibition, most hits filed as inhibitors | hit rate 4.3% among 120,000; active = well fitted inhibition curve with a large enough effect;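 also: plate controls were DMSO vehicle for no effect and reference drug for full effect; nearly all actives have a fitted effect of over 65% in size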
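Readout: SYBR Green fluorescence, 485 nm excitation, 535 nm emission, after ~16 h lysis at 37C. Before that, Dd2-infected red cells (2.5% hematocrit) grew 72 h with compound, 29 uM top final concentration.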
Numbers without * were called inactive; i = inactive; [ ] = remark or other dose. The entries come from a sample that favours hits as a whole. Potency is read from the fitted curve at half-maximal effect.

SMILES	Pf Dd2 growth
COCCN1C(=O)c2ccccc2C(C(=O)Nc2nncs2)C12CCCCC2 (stereo unspecified)	-21%
CCNc1cc(N2CCN(C3CCCCC3)CC2)c2noc3c2c1C(=O)c1ccccc1-3	5µM*
OC[C@@H]1O[C@H](CNC2CCOCC2)[C@H](N2CCN(c3ccccn3)CC2)[C@@H]1O	5%
Cc1ccc(-c2cc3c(=O)n(CCNC(=O)c4ccc(F)cc4Cl)ccn3n2)cc1C	-11%
CCN(CC)c1ccc(NC(=O)Cn2c(C)c3cnn(-c4ccccc4)c(=O)c3c2C)c(C)c1	10%
O=C(c1ccc(C(F)(F)F)cc1)N1CCn2c(nnc2C2CC2)C1	-9%[44.1 µM]
Cc1noc(-c2ccc(N3CCC(O)(c4cccnc4)CC3)nc2)n1	-18%
O=C1CCN(S(=O)(=O)c2ccccc2)CCCC(C(=O)N2CCCCC2)CCN1 (stereo unspecified)	i
COc1ccccc1NC(=O)c1c(NC(=O)Cc2ccccc2)sc2c1CCC(C(C)(C)C)C2 (stereo unspecified)	33%
Cc1ccc(-c2ccc(C(=O)NCCCn3ccnc3C(C)C)cn2)cc1C	i
COc1cccc(CN2CCc3nc(Nc4ccc5c(c4)OCCO5)ncc3C2)c1	-20%
CCn1ccc(C(=O)N2CCn3c(nnc3[C@@H]3C[C@@H](O)CN3Cc3ccccc3)C2)n1	-3%
CC1=C[C@@H](CNCc2ccccn2)[C@H](C(C)C)C[C@H]1Cc1nnc(-c2ccccc2)o1	3.5µM*
COc1ccccc1-c1[nH]nc2ncc(-c3ccccc3C)nc12	13µM*
O=C(Cc1ccc(Cl)cc1)NC1CCN(c2cc(-c3ccccc3)[nH]n2)CC1	i
Cn1nc(C2CCN(C(=O)c3ccc[nH]3)CC2)n(Cc2ccccc2)c1=O	0%
CN1C[C@@H](NC(=O)c2ccc(F)cc2)C[C@H]1c1nc(-c2cncnc2)no1	i
O=C(N[C@H]1CCN2C(=O)c3cc(-c4ccc(Cl)cc4)ccc3NC(=O)[C@H]12)C1CCCC1	-17%
CC(=O)N1Cc2ccccc2CC2(CCN(Cc3cccnc3)C2)C1 (stereo unspecified)	-12%
COc1ccc(CN2CCc3nc(N4CCOCC4)[nH]c(=O)c3CC2)c(OC)c1OC	i[5.79 µM]
Cc1ccc2nc(-c3ccc(C)s3)c(Nc3ccc4c(c3)OCCO4)n2c1	15%
COc1cc2c(cc1-c1c(-c3ccccc3)ncn1CCCO)CCC2	13µM*
Cc1ccc(CNC(=O)C2CCCN(c3cnn(C)c(=O)c3)C2)o1 (stereo unspecified)	9%
CCn1cc(CN2CCC(Oc3ccc4ccccc4c3)(C(=O)O)CC2)c(C)n1	-15%
CC(C)c1nc2c(c(-c3ccc(O)cc3)n1)CN(C(=O)c1ccccc1)CC2	-13%
SMILES	Pf Dd2 growth
O=C(N[C@H]1CCN2C(=O)c3cc(-c4ccccc4F)ccc3NC(=O)[C@H]12)C1CCCC1	i
O=C(c1ccc(CS(=O)(=O)c2c(Cl)cccc2Cl)o1)N1CCN(c2ccccc2)CC1	11µM*
CNC(=O)[C@@H](c1ccc(Cl)cc1)N1CCC[C@H]1C(=O)N(C)CCN(C)C	-11%
CCn1c(C(=O)N2CCC(C(=O)NCCc3ccccc3)CC2)cc2sccc21	-23%
COc1ccccc1CN1C(=O)O[C@@H]2CN(C(=O)NC3CCCCC3)C[C@@H]21	-2%
COc1ccc(C(=O)NC2CCN(c3cc(-c4ccc(Cl)cc4)[nH]n3)C2)cc1 (stereo unspecified)	8.9µM*
COc1ccccc1-c1nnc([C@H]2CCN(Cc3ccc(C(=O)O)cc3)C2)o1	i
COc1ccc(NC(=O)CN(c2ccc(C)cc2)S(=O)(=O)c2cccs2)cc1	33%
CC1=C[C@@H](CNCc2ccccn2)[C@H](C(C)C)C[C@H]1Cc1nnc(-c2ccccc2F)o1	3.2µM*
CCN(c1ccccc1)S(=O)(=O)c1ccc(NC(=O)c2cc(=O)c3ccccc3o2)cc1	i
COC(=O)c1scc(-c2ccccc2)c1S(=O)(=O)Nc1ccc(C)c(Cl)c1	i
Cc1ccc(N2C(=O)CSC23C(=O)N(CC(=O)Nc2ccccc2F)c2ccccc23)cc1C (stereo unspecified)	11µM*
COc1ccc(C(=O)Nc2ccc3nc(N4CCCCC4)cc(C)c3c2)c(OC)c1	4%
CCN1C(=O)C2(CCN(C(=O)N(C)C)CC2)c2ccccc21	42%
Cc1ccc(-c2nc3c(c(SCC(=O)Nc4ccccc4Cl)n2)Cc2c(CO)cnc(C)c2O3)cc1	19%
CN(C)c1nc2c(c(=O)[nH]1)CCN(Cc1ccc(F)cc1Cl)CC2	1µM*
CCn1c(CN2CCC(C)CC2)nc2cc(NC(=O)c3ccc([N+](=O)[O-])cc3)ccc21	-28%
Cc1cn2nnc(C(=O)NCC3CCCCC3)c2c(=O)[nH]1	6.3µM*
CCCNC(=O)CCc1ccc2c(c1)CN(C(=O)NCC)CCO2	16%
CCC(C(=O)NCc1nnc2ccc(-c3ccccc3)nn12)c1ccccc1 (stereo unspecified)	i
Cc1cc(C)n(CCC(=O)N2CCC(C3CCN(S(C)(=O)=O)CC3)C2)n1 (stereo unspecified)	-8%
CCOC(=O)c1[nH]c(C)c(CCC(=O)NCc2cccc(Cl)c2)c1C	-16%
Cc1ccc(NC(=O)Cn2nc3c(cc2=O)CCCCC3)c(Cl)c1	-17%
